Where a name gives a salt, the structure may show the parent alone.
Columns and labels:
Conditions in all cases: 10 µM; exposure time 6 h
[1] = system: Danio rerio larvae (5 dpf); assay: difference in excitability vs DMSO (percentage points); higher = more excitable than DMSO
Method in brief: (§1)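 In 96-well plates, 48 wild-type zebrafish larvae aged 5 dpf per compound received 100 µL egg water with library compound at 10 µM final for 6 h. Three hours into this, a 3-h programme of moving lines and 100 ms, 400Hz tones ran at 28.5 ℃ while plates were photographed every 6 s. Z-LaP Tracker scored the behaviours, and each is given as the compound mean minus the vehicle control mean in percentage points.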

[2] = system: Danio rerio larvae (5 dpf); assay: difference in startle response vs DMSO (percentage points); higher = stronger startle than DMSO
Method in brief: as §1

[3] = system: Danio rerio larvae (5 dpf); assay: difference in activity during first hour vs DMSO (percentage points); higher = more activity than DMSO
Method in brief: as §1

[4] = system: Danio rerio larvae (5 dpf); assay: difference in habituation to acoustic stimuli vs DMSO (percentage points); higher = more habituation than DMSO
Method in brief: as §1

[5] = system: Danio rerio larvae (5 dpf); assay: difference in combined optomotor response to red, green and blue moving lines vs DMSO (percentage points); higher = stronger optomotor response than DMSO
Method in brief: as §1

Row | Compound | difference in excitability [1] | difference in startle response [2] | difference in activity during first hour [3] | difference in habituation to acoustic stimuli [4] | difference [5]
1 | COc1ccc2[nH]c([S@@+]([O-])Cc3ncc(C)c(OC)c3C)nc2c1 [Esomeprazole Magnesium] | 8.33 | 7.11 | 4.64 | -0.745 | 5.95
2 | O=C1[C@H](CC[C@H](O)c2ccc(F)cc2)[C@@H](c2ccc(O)cc2)N1c1ccc(F)cc1 [Ezetimibe] | 3.43 | 3.17 | -1.12 | -7.52 | 7.17
3 | Clc1ccc(CSC(Cn2ccnc2)c2ccc(Cl)cc2Cl)cc1 (stereo not given) [Sulconazole (nitrate)] | 11.3 | -12.7 | -17.2 | -12 | -16.4
4 | CC(=O)O[C@]1(C(C)=O)CC[C@H]2[C@@H]3CCC4=CC(=O)CCC4=C3[C@@H](c3ccc(N(C)C)cc3)C[C@@]21C [Ulipristal Acetate] | 4.89 | -8.5 | -5.48 | 5.46 | -10.6
5 | C[C@]12CC[C@@H]3c4ccc(OS(=O)(=O)O)cc4CC[C@H]3[C@@H]1CCC2=O [Estropipate] | 1.84 | -3.42 | -3.25 | -2.86 | -4.79
6 | CC1(C)C[C@@H]1C(=O)N/C(=C\CCCCSC[C@H](N)C(=O)O)C(=O)O [Cilastatin] | -5.97 | 11.7 | 15 | -6.5 | 10.5
7 | CC(=O)N[C@H]1[C@H]([C@H](O)[C@H](O)CO)OC(C(=O)O)=C[C@@H]1NC(=N)N [Zanamivir] | 1.36 | -2.53 | -16.7 | 1.69 | -6.11
8 | NCC(=O)CCC(=O)O [5-Aminolevulinic Acid (hydrochloride)] | 11.2 | 1.8 | 1.6 | -2.9 | 2.93
9 | OCCOCCN1CCN(C2=Nc3ccccc3Sc3ccccc32)CC1 [Quetiapine (hemifumarate)] | -1.54 | -3.79 | 16.8 | -4.99 | 10.6
10 | NS(=O)(=O)c1cc2c(cc1Cl)N=CNS2(=O)=O [Chlorothiazide] | -0.0236 | -3.29 | 3.22 | 6.65 | -5.74
11 | CC(O)(P(=O)(O)O)P(=O)(O)O [Etidronate (sodium salt)] | 5.12 | 2.23 | 11.4 | -1.7 | 4.9
12 | CCOC(=O)O[C@]1(C(=O)COC(=O)CC)CC[C@H]2[C@@H]3CCC4=CC(=O)C=C[C@]4(C)[C@H]3[C@@H](O)C[C@@]21C [Prednicarbate] | 10.3 | 3.6 | -2.36 | -0.38 | -0.877
13 | Cc1ccc(=O)n(-c2ccccc2)c1 [Pirfenidone] | -2.03 | 3.37 | 0.0618 | 2.62 | 8.23
14 | CC(=O)OC(C)C[N+](C)(C)C (stereo not drawn) [Acetyl-β-methylcholine (chloride)] | 1.77 | 1.22 | 3.93 | 15 | 1.43
15 | C1N2CN3CN1CN(C2)C3 [Methenamine Hippurate] | 0.76 | 5.89 | -3.94 | 9.62 | 2.94
16 | Nc1nc2c(ncn2COC(CO)CO)c(=O)[nH]1 [Ganciclovir] | 1.56 | 3.58 | 7.53 | 2.18 | 4.57
17 | O=C(NC[C@H]1CN(c2ccc(N3CCOCC3=O)cc2)C(=O)O1)c1ccc(Cl)s1 [Rivaroxaban] | -1.52 | -3.86 | -2.47 | -4.56 | 1.67
18 | CC1(C)O[C@@H]2[C@@H](CO[C@@]3(COS(N)(=O)=O)OC(C)(C)O[C@@H]23)O1 [Topiramate] | -2.77 | 10.8 | -1.72 | 1.75 | -0.45
19 | CC(C)C(=O)Nc1ccc([N+](=O)[O-])c(C(F)(F)F)c1 [Flutamide] | 2.83 | -7 | -6.35 | -14.3 | -13.7
20 | OCCN1CCN(CCCN2c3ccccc3Sc3ccc(Cl)cc32)CC1 [Perphenazine] | 18.9 | -4.36 | 24 | -10.2 | 2.99
21 | NC(=O)C(c1ccccc1)(c1ccccc1)[C@@H]1CCN(CCc2ccc3c(c2)CCO3)C1 [Darifenacin (hydrobromide)] | 15.5 | -9.95 | -4.6 | -3.27 | -6.74
22 | CC(C)OC(=O)C(C)(C)Oc1ccc(C(=O)c2ccc(Cl)cc2)cc1 [Fenofibrate] | 13.8 | -6.52 | 45.6 | -9.59 | -15.8
23 | COc1ccc2[nH]c([S+]([O-])Cc3ncc(C)c(OC)c3C)nc2c1 (stereo not given) [Omeprazole] | 14.6 | -0.657 | -0.859 | 0.506 | 5.66

Row | Compound | difference in excitability [1] | difference in startle response [2] | difference in activity during first hour [3] | difference in habituation to acoustic stimuli [4] | difference [5]
24 | C=CC(=O)N1CCC[C@@H](n2nc(-c3ccc(Oc4ccccc4)cc3)c3c(N)ncnc32)C1 [Ibrutinib] | 14.1 | 0.877 | -6.73 | -6.76 | 9.38
25 | CN(C)CCCN1c2ccccc2CCc2ccccc21 [Imipramine (hydrochloride)] | 14.5 | -8.78 | -16.4 | -11.2 | -6.91
26 | O=C1NC(=O)C(c2ccccc2)(c2ccccc2)N1 [Phenytoin] | -0.551 | -0.35 | -12.3 | 5.69 | 0.724
27 | CCc1c2c(nc3ccc(OC(=O)N4CCC(N5CCCCC5)CC4)cc13)-c1cc3c(c(=O)n1C2)COC(=O)[C@]3(O)CC [Irinotecan (hydrochloride hydrate)] | 13.5 | -2.28 | 0.361 | 2.44 | 2.92
28 | NS(=O)(=O)c1cc(Cl)c(Cl)c(S(N)(=O)=O)c1 [Dichlorphenamide] | 1.47 | -2.89 | -2.19 | -4.78 | -8.01
29 | COc1ccc(-n2nc(C(N)=O)c3c2C(=O)N(c2ccc(N4CCCCC4=O)cc2)CC3)cc1 [Apixaban] | -0.692 | -6.58 | 1.99 | 4.29 | 10.4
30 | COc1ccccc1Oc1c(NS(=O)(=O)c2ccc(C(C)(C)C)cc2)nc(-c2ncccn2)nc1OCCO [Bosentan] | 11.1 | -7.54 | 2.38 | 2.24 | -0.979
31 | CC(C)NCC(O)c1ccc(NS(C)(=O)=O)cc1 (stereo not given) [Sotalol (hydrochloride)] | -4.39 | -2.26 | 12 | -2.03 | -2.43
32 | COc1ccc(C[C@@H](C)NC[C@H](O)c2ccc(O)c(NC=O)c2)cc1 [Arformoterol (tartrate)] | 10.3 | -8.57 | 39 | -7.89 | -2.14
33 | CCCCc1oc2ccc(NS(C)(=O)=O)cc2c1C(=O)c1ccc(OCCCN(CCCC)CCCC)cc1 [Dronedarone (hydrochloride)] | 7.9 | -9.8 | 11.1 | -12.7 | -11.9
34 | CCNC(=O)[C@@H]1CCCN1C(=O)[C@H](CCCNC(=N)N)NC(=O)[C@H](CC(C)C)NC(=O)[C@@H](CC(C)C)NC(=O)[C@H](Cc1ccc(O)cc1)NC(=O)[C@H](CO)NC(=O)[C@H](Cc1c[nH]c2ccccc12)NC(=O)[C@H](Cc1c[nH]cn1)NC(=O)[C@@H]1CCC(=O)N1 [Leuprorelin (acetate)] | 16.2 | -0.397 | -3.87 | 1.37 | 4.92
35 | CC(=O)Oc1ccccc1C(=O)O [Aspirin] | -1 | 2.44 | 2.02 | 1.42 | 2.52
36 | CNC(=C[N+](=O)[O-])NCCSCc1csc(CN(C)C)n1 [Nizatidine] | -3.87 | -1.69 | 7.71 | 2.96 | 2.72
37 | CC#CC(=O)N1CCC[C@H]1c1nc(-c2ccc(C(=O)Nc3ccccn3)cc2)c2c(N)nccn12 [Acalabrutinib] | 2.39 | 12.9 | 10.5 | 5 | -2.56
38 | CC(C)CN(C[C@@H](OP(=O)(O)O)[C@H](Cc1ccccc1)NC(=O)O[C@H]1CCOC1)S(=O)(=O)c1ccc(N)cc1 [Fosamprenavir (calcium salt)] | 0.179 | 4.76 | 22.4 | -2.19 | 5.16
39 | CCCCCCCC/C=C\CCCCCCCC(=O)NCCO [Oleoyl Ethanolamide] | 3.95 | 1.17 | 2.47 | -3.04 | -0.503
40 | Cc1cccc(C)c1OCC(C)N (stereo not given) [Mexiletine (hydrochloride)] | 9.5 | 1.48 | -2.5 | -10.3 | 1.04
41 | CCCc1c2oc(C(=O)O)cc(=O)c2cc2c(=O)cc(C(=O)O)n(CC)c12 [Nedocromil (sodium salt)] | -1.27 | 3.78 | -6.98 | 7.47 | -2.49
42 | CN(C)CC/C=C1/c2ccccc2COc2ccc(CC(=O)O)cc21 [Olopatadine (hydrochloride)] | 2.11 | -1.34 | -6.94 | 3.84 | 2.97
43 | CC(C)(Oc1ccc(C(=O)c2ccc(Cl)cc2)cc1)C(=O)O [Fenofibric Acid] | 2.08 | 4.69 | 11.8 | 0.387 | 6.16
44 | NC(=O)N[C@@H](CCC(=O)O)C(=O)O [N-Carbamyl-L-Glutamic Acid] | 5.63 | -0.75 | 17.4 | 3.65 | 8.31
45 | C#C[C@]1(O)CC[C@H]2[C@@H]3CCC4=CC(=O)CC[C@@H]4[C@H]3CC[C@@]21CC [Levonorgestrel] | 2.02 | -3.01 | -12.7 | -0.397 | 3.05
46 | CC[C@@H](CO)NCCN[C@@H](CC)CO [Ethambutol (hydrochloride)] | 2.65 | 1.19 | 7 | 4.16 | -3.67

Source: the supplement of paper PMC10515830
